Most compounds without a hit are left out; they make up all but 1.6% or so of the library.
HUVEC tox TNFa: toxic to HUVEC cells under TNF alpha stimulation; AID 848; actives 0.17% (n = 93,000); HUVEC TNFalpha-stimulated, Hoechst cell count, imaging; cell count reduction, % at 2 µM;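 active means cell count reduction exceeding the screen mean by over 5 SD, scaled to untreated wells per plate, cut at about 78% in these data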;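 further: cells counted after 24 h of TNF alpha exposure following the 1 h pretreatment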
IL1B NFkB pot: enhances IL-1B driven NFkB nuclear translocation; HUVEC IL-1B NFkB p65 nuclear translocation imaging; activation, % at 2 µM; actives 0.3% (n = 94,000); AID 819;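 active means activation above 40%, about the mean plus 3 SD, also judged a hit on visual image review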;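 further: percent activation is computed from the nuclear over cytoplasmic p65 intensity ratio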
NFkB transloc inh: blocks IL-1B driven NFkB nuclear translocation in HUVEC cells; HUVEC IL-1B NFkB p65 nuclear translocation imaging; actives 0.43% (n = 94,000); inhibition, % at 2 µM; AID 796;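 active means inhibition above about 30% together with a positive call from visual inspection of the well image, limit read from the data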;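 further: nuclear over cytoplasmic p65 intensity ratio measured by imaging; 0% = IL-1B stimulated DMSO wells and 100% = unstimulated DMSO wells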
VCAM1 TNFa inh: reduces TNF alpha induced VCAM1 expression in HUVEC | HUVEC TNFa-induced VCAM-1 immunofluorescence, high-content imaging | inhibition, % at 2 µM | actives 0.48% (n = 95,000) | AID 802;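 active means inhibition above the batch mean plus 3 SD, with images confirmed as a hit by eye, cut at about 37% in these data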;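 further: 0% = TNF-stimulated DMSO wells and 100% = unstimulated control wells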
IL1B cytotox: toxic to HUVEC cells under IL-1B stimulation. cell count reduction, % at 2 µM. HUVEC cell count loss, Hoechst imaging, IL-1B stimulated. actives 0.41% (n = 94,000);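 active means cell count reduction more than 3 SD above the screen-wide mean, cut at about 70% in these data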;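 further: normalized per plate to untreated control cells as the no-loss baseline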
E-sel TNF inh: blocks E-selectin expression induced by TNF alpha; HUVEC TNFa-induced E-selectin immunofluorescence, high content; inhibition, % at 2 µM; actives 0.71% (n = 120,000);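 active means inhibition above the batch mean plus 3 SD, and confirmed as a hit on visual image review, cut at about 43% in these data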;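 further: 0% = TNF-stimulated DMSO wells and 100% = unstimulated control wells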
An asterisk follows results filed as active; nt = not tested or not shown.

SMILES	HUVEC tox TNFa	IL1B NFkB pot	NFkB transloc inh	VCAM1 TNFa inh	IL1B cytotox	E-sel TNF inh
COC(=O)c1ncccc1SC	nt	nt	nt	nt	nt	6
COc1ccc(Cn2c(CCCO)nc3ccccc32)cc1OC	81*	-9	9	0	18	3
COc1ccc2o/c(=N\O)c(C(=O)Nc3ccccc3OC)cc2c1	-10	-8	8	-11	76*	10
O=C(NCCOC(=O)c1ccncc1)c1ccccc1	-3	-3	3	-26	-40	-10
Cc1cc(NS(=O)(=O)c2ccc(NC(=O)CCCOc3ccccc3)cc2)no1	1	45*	-45	7	9	1
Cc1ccc(Nc2nnns2)cc1	-15	-38	38*	-4	-14	-3
Cn1c(SCc2ccc(Cl)cc2Cl)nc(C(F)(F)F)cc1=O	2	44*	-44	3	-91	-50
O=C(c1ccc2snnc2c1)N1CCCCC1	-13	2	-2	-4	-39	-4
COc1ccc(NC(=O)c2cc(-c3ccc(OC)c(OC)c3)on2)cc1OC	-12	-4	4	3	-6	80*
CC(=O)c1cc(F)c(N2CCN(C(=O)COc3ccc(F)cc3)CC2)cc1C	-6	16	-16	7	83*	4
Nc1nc2c3ccccc3nc(Cc3ccccc3)n2n1	-17	26	-26	93*	0	-20
CCOC(=O)C1CCCN(c2oc(-c3ccc(OC)cc3)nc2C#N)C1 (centres undefined)	nt	nt	nt	nt	nt	18
Cc1cc(NC(=O)CSc2nnc(Cc3ccccc3)n2C)no1	-20	7	-7	17	-1	44*
Fc1ccccc1CSc1nnc(-c2ccccc2)o1	-4	14	-14	19	92*	-1
O=C(C1CCN(Cc2cccs2)CC1)N1CCN(Cc2ccc3c(c2)OCO3)CC1	nt	nt	nt	nt	nt	-18
CC1(C)CC(=O)C2=C(C1)N(Cc1ccccc1)C(=O)C2(O)C(F)(F)F (centres undefined)	38	-4	4	4	1	17
COc1ccc(NC(=O)CSc2nnc(C3CCCCC3)n2-c2ccccc2)cc1	-1	-81	81*	15	55	-13
CCOC(=O)N1CCC(NC(=O)c2ccc3c(Cl)c4c(nc3c2)CCCC4)CC1	nt	nt	nt	nt	nt	24
O=C(O)CSCCn1cccn1	nt	nt	nt	nt	nt	-10
Cc1ccc(O)c(NC(=S)NC(=O)c2ccc(-c3ccc(Cl)cc3)o2)c1	-10	-10	10	5	9	55*
CCCS(=O)(=O)c1nnnn1-c1cccc(OC)c1	nt	nt	nt	nt	nt	98*
O=C(NNS(=O)(=O)c1ccc(F)cc1)c1sccc1-n1cccc1	nt	nt	nt	nt	nt	-30
CCc1ccc(CC2(O)CC(C)N(C)CC2C)cc1 (centres undefined)	nt	nt	nt	nt	nt	-15
CCOc1ccc(OCC)c(NC(=O)CN2CCN(c3cccc(C)c3)CC2)c1	nt	nt	nt	nt	nt	95*
O=C(/C=C/c1cccc([N+](=O)[O-])c1)n1cnc2ccccc21	nt	nt	nt	nt	nt	99*
SMILES	HUVEC tox TNFa	IL1B NFkB pot	NFkB transloc inh	VCAM1 TNFa inh	IL1B cytotox	E-sel TNF inh
CCNc1nc(NC(C)C)nc(Nn2cnnc2)n1	-12	-96	96*	-35	90*	7
CCOc1ccc(Nc2cc(C)nc(N3CCOCC3)n2)cc1	-41	-10	10	-1	20	-1
COc1cc(SC)ccc1C(=O)Nc1ccc2c(c1)OCCO2	-18	45*	-45	-18	-38	nt
COC(=O)[C@H](C)NC(=O)NC1CCN(Cc2ccccc2)CC1	0	1	-1	14	83*	0
CCOC(=O)Cn1nnnc1CN(Cc1cccs1)Cc1cc2cc(C)ccc2[nH]c1=O	nt	7	-7	-57	3	-7
Fc1ccccc1-c1n[nH]c(=S)n1CC1CCCO1 (centres undefined)	nt	nt	nt	nt	nt	-29
O=C(Cn1cc(C(=O)C(F)(F)F)c2cc(Br)ccc21)N1CCOCC1	nt	nt	nt	nt	nt	61*
COc1ccc([C@@H]2[C@H]3C(=O)N(c4cccc(C(F)(F)F)c4)C(=O)[C@H]3ON2C)cc1	-7	-1	1	-7	-11	nt
C[C@@]12CC(=O)NC1N(C(=O)c1cccc(C(F)(F)F)c1)C(c1ccccc1O)C2 (some centres undefined)	-8	10	-10	10	-5	10
O=C(NO)c1ccc(C(=O)N(C2CCCCC2)C2CCCCC2)cc1	-17	44*	-44	-10	1	21
COc1c(Cl)cc(Cl)cc1C(=O)Nc1ccc(NC(C)=O)cc1	nt	nt	nt	nt	nt	64*
Cc1ccc(CSCCNS(=O)(=O)c2ccc(C)cc2)cc1	nt	nt	nt	nt	nt	0
C=CCSc1nc2ccccc2n1C(=O)/C=C/c1ccc(OC)c(OC)c1	8	-9	9	-8	3	-7
O=C(NC(C(=O)O)c1ccccc1)c1ccccc1 (centres undefined)	-2	10	-10	8	-14	10
O=[N+]([O-])c1ccc(C(O)C23CN4CN(CN(C4)C2)C3)cc1 (centres undefined)	nt	nt	nt	nt	nt	-6
CCOC(=O)N1CCN(C(=O)CN(C2CCCCC2)S(=O)(=O)c2c(C)cc(C)cc2C)CC1	-5	6	-6	-1	9	-13
O=C(Cn1[nH]c(=O)c2ccccc2c1=O)NNC(=O)c1ccccc1	nt	nt	nt	nt	nt	-3
Cc1oc2c(cc(NS(=O)(=O)c3cccs3)c3ccccc32)c1C(=O)OC(C)C	-4	26	-26	2	3	-31
Cc1cccc(OCCCC(=O)O)c1	10	11	-11	9	6	65*
COc1ccc(C(=O)C(CO)Oc2ccccc2OC)cc1OC (centres undefined)	-29	0	0	5	0	73*
COC(=O)C(NC(=O)c1ccccc1)c1ccccc1 (centres undefined)	-6	-4	4	-26	3	60*
CCOC(=O)c1c(C)c(C(=O)NC2CCCCC2)c(C)n1CC	-12	154*	nt	6	7	-9
Cc1csc(SC(C)C(=O)NCC2CCCCC2)n1 (centres undefined)	nt	nt	nt	nt	nt	-9
COc1ccc(CSCC(=O)Nc2ccccc2SC)cc1	nt	nt	nt	nt	nt	6
COc1ccccc1-n1cnc2cc(NCc3cccs3)ccc21	52	-17	17	82*	11	-9
CCCOC(=O)CSC1=C(C#N)C(c2ccccc2OC)C(C#N)C(=O)N1 (centres undefined)	83*	-4	4	92*	-13	nt
O=C(Nc1ccc(-c2nc3cccnc3s2)cc1)c1ccc(Br)o1	-34	-7	7	11	-9	100*
O=C(C[n+]1ccc(/C=N/O)cc1)NC1CCCCC1	nt	nt	nt	nt	nt	-3

Screens: PubChem BioAssay, Columbia University Molecular Screening Center
